# Assay results from the supplement of paper PMC8728848.
# Only a selection was taken, and the strongest signals are over-represented in it overall.
# Key:
# Assay in all cases: glycan array binding signal (z-score within array); higher = stronger binding
# Conditions in all cases: glycan notation: IUPAC condensed, linker removed
# [1] = target: Neu5Ac(a2-3)Gal(b1-4)GlcNAc(b1-6)GalNAc
# Outline: (§1)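 Columns mapping to the same glycan were averaged after glycan names were converted to IUPAC-condensed notation. The data come from 3228 arrays in the Consortium for Functional Glycomics database, limited to those with an available protein sequence. Binding is reported as a within-array Z-score averaged across arrays of one protein sequence and across linkers.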
# [2] = target: Neu5Ac(a2-3)Gal(b1-4)GlcNAc(b1-6)[Gal(b1-3)]GalNAc
# Outline: as §1
# [3] = target: Neu5Ac(a2-3)[GalNAc(b1-4)]Gal(b1-4)GlcNAc
# Outline: as §1
# [4] = target: Neu5Ac(a2-3)[GalNAc(b1-4)]Gal(b1-4)GlcNAc(b1-3)GalNAc
# Outline: as §1
# [5] = target: Neu5Ac(a2-6)Gal(b1-4)GlcNAc(b1-2)Man(a1-3)[Neu5Ac(a2-6)Gal(b1-4)GlcNAc(b1-2)Man(a1-6)]Man(b1-4)GlcNAc(b1-4)GlcNAc
# Outline: as §1
# [6] = target: Neu5Ac(a2-6)Gal(b1-4)GlcNAc(b1-3)GalNAc
# Outline: as §1
# [7] = target: Neu5Ac(a2-6)Gal(b1-4)GlcNAc(b1-6)[Gal(b1-3)]GalNAc
# Outline: as §1
# [8] = target: Neu5Ac9Ac(a2-3)Gal(b1-4)GlcNAc
# Outline: as §1
# [9] = target: Neu5Gc(a2-3)Gal(b1-3)[Fuc(a1-4)]GlcNAc
# Outline: as §1
# [10] = target: Neu5Gc(a2-3)Gal(b1-4)GlcNAc(b1-3)Gal(b1-4)GlcNAc(b1-2)Man(a1-3)[Neu5Gc(a2-3)Gal(b1-4)GlcNAc(b1-3)Gal(b1-4)GlcNAc(b1-2)Man(a1-6)]Man(b1-4)GlcNAc(b1-4)GlcNAc
# Outline: as §1
# [11] = target: Neu5Gc(b2-6)Gal(b1-4)GlcNAc
# Outline: as §1
# [12] = target: Fuc(a1-2)Gal(b1-4)GlcNAc(b1-6)GalNAc
# Outline: as §1
# [13] = target: Fuc(a1-2)[Gal(a1-4)]Gal(b1-4)GlcNAc
# Outline: as §1
# [14] = target: Fuc(a1-2)[GalNAc(a1-3)]Gal
# Outline: as §1
# [15] = target: Fuc(a1-2)[GalNAc(a1-3)]Gal(b1-4)GlcNAc(b1-2)Man
# Outline: as §1
# [16] = target: Fuc(a1-3)GlcNAc
# Outline: as §1
# [17] = target: Fuc(a1-3)[Gal(b1-4)]GlcNAc(b1-2)Man
# Outline: as §1
# [18] = target: Fuc(a1-3)[Gal(b1-4)]GlcNAc(b1-3)Gal(b1-4)[Fuc(a1-3)]GlcNAc(b1-3)Gal(b1-4)[Fuc(a1-3)]GlcNAc
# Outline: as §1
# [19] = target: Gal(a1-2)Gal
# Outline: as §1
# [20] = target: Gal(a1-3)Gal(b1-4)Glc
# Outline: as §1
# [21] = target: Gal(b1-3)GlcNAc(b1-2)Man(a1-3)[Gal(b1-3)GlcNAc(b1-2)Man(a1-6)]Man(b1-4)GlcNAc(b1-4)[Fuc(a1-6)]GlcNAc
# Outline: as §1
# [22] = target: Gal(b1-3)[Fuc(a1-4)]GlcNAc(b1-3)Gal(b1-4)[Fuc(a1-3)]GlcNAc
# Outline: as §1
# [23] = target: Gal(b1-4)GlcNAc(b1-2)Man(a1-3)[Gal(b1-4)GlcNAc(b1-2)Man(a1-6)]Man(b1-4)GlcNAc(b1-4)[Fuc(a1-6)]GlcNAc
# Outline: as §1
# [24] = target: Gal(b1-4)GlcNAc(b1-2)[Gal(b1-4)GlcNAc(b1-6)]Man(a1-6)[Gal(b1-4)GlcNAc(b1-2)Man(a1-3)]Man(b1-4)GlcNAc(b1-4)[Fuc(a1-6)]GlcNAc
# Outline: as §1
# [25] = target: Gal(b1-4)GlcNAc(b1-3)Gal(b1-3)GlcNAc
# Outline: as §1
# [26] = target: Gal(b1-4)GlcNAc(b1-3)Gal(b1-4)GlcNAc(b1-2)Man(a1-3)[Gal(b1-4)GlcNAc(b1-3)Gal(b1-4)GlcNAc(b1-2)Man(a1-6)]Man(b1-4)GlcNAc(b1-4)[Fuc(a1-6)]GlcNAc
# Outline: as §1
# [27] = target: Gal(b1-4)GlcNAc(b1-3)Gal(b1-4)GlcNAc(b1-3)Gal(b1-4)GlcNAc
# Outline: as §1
# [28] = target: Gal(b1-4)GlcNAc(b1-3)Gal(b1-4)GlcNAc(b1-3)Gal(b1-4)GlcNAc(b1-3)Gal(b1-4)GlcNAc(b1-3)Gal(b1-4)GlcNAc(b1-2)Man(a1-3)[Gal(b1-4)GlcNAc(b1-3)Gal(b1-4)GlcNAc(b1-3)Gal(b1-4)GlcNAc(b1-3)Gal(b1-4)GlcNAc(b1-3)Gal(b1-4)GlcNAc(b1-2)Man(a1-6)]Man(b1-4)GlcNAc(b1-4)[Fuc(a1-6)]GlcNAc
# Outline: as §1
# [29] = target: Gal(b1-4)GlcNAc(b1-3)GalNAc
# Outline: as §1
# [30] = target: Gal(b1-4)GlcNAc6P
# Outline: as §1
# [31] = target: GalNAc(a1-3)GalNAc(b1-3)Gal(a1-4)Gal(b1-4)GlcNAc
# Outline: as §1
# [32] = target: GalNAc(b1-3)Gal(a1-4)Gal(b1-4)GlcNAc
# Outline: as §1
# [33] = target: GalNAc(b1-4)GlcNAc(b1-2)Man(a1-3)[GalNAc(b1-4)GlcNAc(b1-2)Man(a1-6)]Man(b1-4)GlcNAc(b1-4)GlcNAc
# Outline: as §1
# [34] = target: GlcA3S(b1-3)Gal(b1-4)GlcNAc(b1-2)Man
# Outline: as §1
# [35] = target: GlcNAc(a1-4)Gal(b1-3)GlcNAc
# Outline: as §1
# [36] = target: GlcNAc(b1-2)Man(a1-3)[GlcNAc(b1-2)Man(a1-6)]Man(b1-4)GlcNAc(b1-4)GlcNAc
# Outline: as §1
# [37] = target: GlcNAc(b1-2)Man(a1-3)[GlcNAc(b1-2)Man(a1-6)]Man(b1-4)GlcNAc(b1-4)[Fuc(a1-6)]GlcNAc
# Outline: as §1
# [38] = target: GlcNAc(b1-2)[GlcNAc(b1-4)]Man(a1-3)[GlcNAc(b1-4)][GlcNAc(b1-2)Man(a1-6)]Man(b1-4)GlcNAc(b1-4)GlcNAc
# Outline: as §1
# [39] = target: GlcNAc(b1-2)[GlcNAc(b1-6)]Man(a1-6)[GlcNAc(b1-2)Man(a1-3)]Man(b1-4)GlcNAc(b1-4)[Fuc(a1-6)]GlcNAc
# Outline: as §1
# [40] = target: GlcNAc(b1-3)Gal(b1-4)GlcNAc(b1-2)Man(a1-3)[GlcNAc(b1-3)Gal(b1-4)GlcNAc(b1-2)Man(a1-6)]Man(b1-4)GlcNAc(b1-4)[Fuc(a1-6)]GlcNAc
# Outline: as §1
# [41] = target: GlcNAc(b1-3)Gal(b1-4)GlcNAc(b1-3)Gal(b1-4)GlcNAc(b1-2)Man(a1-3)[GlcNAc(b1-3)Gal(b1-4)GlcNAc(b1-3)Gal(b1-4)GlcNAc(b1-2)Man(a1-6)]Man(b1-4)GlcNAc(b1-4)[Fuc(a1-6)]GlcNAc
# Outline: as §1
binder,measurement,setting,value
SP16664B-bot-474-25-474 (Bacteroides ovatus) (protein) CEEDIEIGNKIDESSYLASTQLSGLLLDENTNKNSSVIELRNNEYSTNVVFRLSKLPQKGVDVQIAVEESYAAIYNTIHETDFEVFPAANVKIANNGTFVLAPDDKVTPSVKVTLTAFDGMEEDKTYIVPLTVTSSTEGVTFTETSKHMVLLVQDYRNKPNTNKGEDAVQTVLYFEVNDTNPLNALEFLTESGKYFFDHIVLFAANINWDPEKQRVYLANNENVQFLLDNNDKYLQPLRKAGMKIIISILGNHDEAGVAQLSDMGAREFARELAAYCRAYNLDGVAFDDEYSNSPDLSNPWLASPSAYAGSRLMYECKAVMPEKIVSLYNLGNMYSSSLQVIDGIEPGQYCDYAVADYGGAAGPGTGMTLKQCAGMSIELRRGSGNSSESTARSRKEAGYGYYMFFALDPSLYGSQVYRCQSVCKGLYDETLVYPSYYYKKNSTEREAIN,glycan array binding signal (z-score),[1],-0.362
same,glycan array binding signal (z-score),[2],-0.456
same,glycan array binding signal (z-score),[3],-0.21
same,glycan array binding signal (z-score),[4],0.051
same,glycan array binding signal (z-score),[5],-0.081
same,glycan array binding signal (z-score),[6],-0.034
same,glycan array binding signal (z-score),[7],-0.15
same,glycan array binding signal (z-score),[8],-0.181
same,glycan array binding signal (z-score),[9],-0.071
same,glycan array binding signal (z-score),[10],-0.304
same,glycan array binding signal (z-score),[11],0.041
APVPVTKLVCDGDTYKCTAYLDFGDGRWVAQWDTNVFHTG [PhoSpL (Pholiota squarrosa)],glycan array binding signal (z-score),[12],-0.46
same,glycan array binding signal (z-score),[13],0.637
same,glycan array binding signal (z-score),[14],-0.032
same,glycan array binding signal (z-score),[15],0.067
same,glycan array binding signal (z-score),[16],-0.427
same,glycan array binding signal (z-score),[17],-0.336
same,glycan array binding signal (z-score),[18],-0.179
same,glycan array binding signal (z-score),[19],-0.168
same,glycan array binding signal (z-score),[20],0.101
same,glycan array binding signal (z-score),[21],6.05
same,glycan array binding signal (z-score),[22],-0.256
same,glycan array binding signal (z-score),[23],13.4
same,glycan array binding signal (z-score),[24],8.42
same,glycan array binding signal (z-score),[25],0.027
same,glycan array binding signal (z-score),[26],1.94
same,glycan array binding signal (z-score),[27],-0.517
same,glycan array binding signal (z-score),[28],0.488
same,glycan array binding signal (z-score),[29],-0.135
same,glycan array binding signal (z-score),[30],-0.747
same,glycan array binding signal (z-score),[31],0.539
same,glycan array binding signal (z-score),[32],0.249
same,glycan array binding signal (z-score),[33],1.41
same,glycan array binding signal (z-score),[34],-0.16
same,glycan array binding signal (z-score),[35],-0.307
same,glycan array binding signal (z-score),[36],-0.238
same,glycan array binding signal (z-score),[37],4.77
same,glycan array binding signal (z-score),[38],-0.113
same,glycan array binding signal (z-score),[39],4.35
same,glycan array binding signal (z-score),[40],2.47
same,glycan array binding signal (z-score),[41],1.44
